Bioassay records: PubChem BioAssay, National Center for Advancing Translational Sciences (NCATS)
AmpC no deterg – inhibitors of E. coli AmpC beta-lactamase without detergent; P00811; AmpC nitrocefin hydrolysis, absorbance 480 nm, 0.0001% Triton; Potency, µM (series often up to 57.1 µM), for the others: top-dose activity change, negative = inhibition, actives largely listed as inhibitors; 0.52% of 330,000 active; AID 485341;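 also: plate controls were no compound for no effect and no enzyme for full effect; nearly all actives have a fitted effect of over 20% in size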
Target sequence (P00811 whole entry, looked up): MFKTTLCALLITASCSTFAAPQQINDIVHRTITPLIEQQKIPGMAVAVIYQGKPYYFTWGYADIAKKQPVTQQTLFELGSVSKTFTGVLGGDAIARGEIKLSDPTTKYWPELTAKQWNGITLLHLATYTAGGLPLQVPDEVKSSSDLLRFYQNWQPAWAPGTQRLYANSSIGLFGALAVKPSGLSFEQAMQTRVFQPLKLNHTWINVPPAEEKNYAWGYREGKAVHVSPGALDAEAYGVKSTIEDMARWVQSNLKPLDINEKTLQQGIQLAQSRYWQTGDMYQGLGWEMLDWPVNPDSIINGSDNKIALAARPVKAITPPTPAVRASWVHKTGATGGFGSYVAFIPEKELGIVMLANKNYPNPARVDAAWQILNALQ
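AmpC (5.3 nM in the dispensed reagent) in 20 mM phosphate pH 7.0 with 0.01% (detergent screen) or 0.0001% Triton X-100 was preincubated with compounds for 15 min at room temperature. Nitrocefin was then added from an 800 uM solution, and hydrolysis was followed at 480 nm.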
AmpC inh detg – blocks E. coli AmpC beta-lactamase in detergent assay; P00811; AmpC hydrolysis of nitrocefin, absorbance 480 nm, 0.01% Triton; Potency, µM (titrated, usually from 114 µM), without a hit: at the top dose activity change, negative = inhibition, most hits filed as inhibitors; 0.041% of 370,000 active;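 also: 0% = no-compound wells and -100% = no-enzyme wells; nearly all actives have a fitted effect of over 25% in size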
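20 mM phosphate pH 7.0 + 0.01% (detergent screen) or 0.0001% Triton X-100; 5.3 nM AmpC reagent; cpd preinc 15 min RT; nitrocefin (800 uM stock) to start; A480 q20 s × 4 min; Activity was normalised to no-enzyme and no-compound control wells.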
FBPA Giardia inh – blocks Giardia fructose-bisphosphate aldolase activity; A8B2U2; Potency, µM (top dose mostly 59.6 µM), without a hit: at the highest dose activity, negative = inhibition, actives largely listed as inhibitors; purified Giardia FBPA; 0.71% of 290,000 active; AID 2451; also: nearly all actives have a fitted effect of over 55% in size
Target sequence (A8B2U2 whole entry, looked up): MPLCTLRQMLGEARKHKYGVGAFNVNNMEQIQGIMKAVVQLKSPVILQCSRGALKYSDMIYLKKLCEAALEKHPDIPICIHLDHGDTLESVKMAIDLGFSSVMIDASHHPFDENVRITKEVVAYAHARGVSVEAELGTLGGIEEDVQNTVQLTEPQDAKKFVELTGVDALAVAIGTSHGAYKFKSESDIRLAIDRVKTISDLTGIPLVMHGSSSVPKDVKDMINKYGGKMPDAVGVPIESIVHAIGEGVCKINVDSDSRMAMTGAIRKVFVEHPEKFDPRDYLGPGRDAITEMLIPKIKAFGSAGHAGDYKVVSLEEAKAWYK
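Giardia FBPA (40 nM reagent) was preincubated 10 min at RT with compound (up to 57.5 uM final), then substrate plus GAPDH/TPI/NAD/arsenate coupling system with diaphorase/resazurin was added; resorufin fluorescence (525/598 nm) was read after 20 min.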
RE007 growth inh – less growth of the S. pombe RE007 Vpr strain; S. pombe RE007 Vpr strain, BacTiter-Glo ATP luminescence, 24 h; 0.21% of 360,000 active; Potency, µM (titrated, usually from 92.2 µM), for the others: top-dose activity change, negative = less growth, hits mostly inhibitors; active = well fitted falling curve with a large enough effect; inconclusive = small, poorly fitted or top-dose-only effect; inactive = no such curve, though single readings can be large or run the other way; also: nearly all actives have a fitted effect of over 50% in size
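Fission yeast strain RE007, carrying one chromosomally integrated HIV-1 vpr copy, was seeded at OD 0.01 in PMG+AL medium with 23 nL pinned compound. After 24 h at 30 °C and 99% humidity, viability was read by BacTiter-Glo luminescence.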
Sm TGR block – inhibitors of Schistosoma mansoni thioredoxin glutathione reductase; Q962Y6; Potency, µM (top dose mostly 114 µM), for inactives: top-dose activity change, negative = inhibition, actives largely listed as inhibitors; purified TGR, DTNB reduction, TNB absorbance 405 nm; AID 485364; 3% of 360,000 active; also: nearly all actives have a fitted effect of over 60% in size
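Kinetic colorimetric format: TGR-catalysed, NADPH-driven DTNB reduction monitored via TNB absorbance. Enzyme dispensed at 20 nM; compound exposure 15 min at room temperature before reaction start.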
The depositor's hits bear a star; ? = inconclusive; . = no result shown; [ ] = another dose, or the depositor's remark. Hits are enriched below; roughly 3.4% of the tested compounds scored in any of these assays. Unless noted, calls follow the shape of the dose curve; as a rule, active = well fitted curve in the direction sought with a large enough effect; inconclusive = small, poorly fitted or top-dose-only effect, or another doubt; inactive = no such curve, though single readings can be large; an effect the other way counts as inactive or inconclusive. Unless noted, % is scaled to controls: 0 for no effect and ±100 for the full control effect; potency is read from the fitted curve at half-maximal effect.

SMILES	AmpC no deterg	AmpC inh detg	FBPA Giardia inh	RE007 growth inh	Sm TGR block
CC1=C(C(=O)OC2CCCCC2)C(c2ccco2)n2ncnc2N1 (stereo not given)	2%	?	5%	-1%	1%
O=C(CCSc1ccc(Br)cc1)c1ccc(O)cc1	-48%	-9%	0%	.	2.5µM*
O=c1cc(CO)oc(C(Nc2ccccn2)c2ccccc2F)c1O (stereo not given)	.	.	.	-6%	.
Cc1cc(NC(=O)CSc2nc3cc(Cl)ccc3o2)no1	1%	-2%	.	4%	6%
CCCCn1c(N)c(N(CC(C)C)C(=O)c2cc(=O)[nH]c3ccccc23)c(=O)[nH]c1=O	1%	0%	.	-1%	-5%
O=C1NC(=O)N(c2ccccc2)C(=O)/C1=C/c1ccc(Sc2ccccc2)o1	-47%	-6%	6%	11%	25µM*
CC(/C=N/NC(=O)c1ccc(CN2c3cccc4cccc(c34)S2(=O)=O)cc1)c1ccccc1 (stereo not given)	-42%	-5%	-1%	4%	3%
CCCCNC(=O)CS(=O)Cc1nc(-c2cccs2)oc1C (stereo not given)	-18%	?	-5%	-7%	6.3µM*
Cc1ccc(CNC(=O)/C=C/c2ccc(Br)o2)cc1	-57%	?	0%	-7%	8.9µM*
Cc1cccc(Oc2ncnc3onc(C)c23)c1	0.79µM*	0%	0%	-12%	3%
CC1=C(C)C(=O)N(C(C)CCc2ccccc2)C1=O (stereo not given)	-23%	1%	-2%	-12%	0%
O=[N+]([O-])c1c(Nc2ccc(O)cc2)cc(N2CCOCC2)c2nonc12	-29%	?	?	17%	-8%
COC(=O)C(CCSC)NC(=O)c1cc2c(n(-c3ccc(Cl)cc3)c1=O)CCCC2=O (stereo not given)	.	30%	.	.	7%
Nc1ccc(Oc2ccccc2-c2ccccc2)cc1	.	.	.	-7%	.
COc1ccccc1C(=O)COC(=O)c1ccccc1OCC(=O)Nc1ccc(SC(F)F)cc1	-49%	?	-8%	9%	-7%
CC1CCc2nn(CC(=O)Nc3ccc(F)cc3F)cc2C1 (stereo not given)	40µM*	?	-1%	-6%	8%
Cc1ccc(NC(=O)CSc2ccc(-c3ccco3)nn2)c(C)c1	-33%	-9%	1%	-7%	28µM*
Cc1cccc(CC(=O)OCn2nnc3ccccc3c2=O)c1	10µM*	-19%	2%	-14%	-3%
CC1=C2C(O)C(=O)OC3CC4C(C)(C)C(=O)C=C[C@]4(C)C(CC1)[C@@]23C (stereo not given in full)	.	.	3%	.	.
COC(=O)[C@@]12C[C@@H](CC(=O)N3CCOCC3)C(=O)N(CCc3ccc(OC)c(OC)c3)C1=CCC(C)(C)C2	.	.	.	0%	.
COc1ccc(CCN2C(=O)CC(NCCc3ccc(S(N)(=O)=O)cc3)C2=O)cc1OC (stereo not given)	-4%	2%	4%	-10%	18µM*
Cc1ccc(NC(=O)COc2ccc(C(=O)c3ccccc3)cc2)c(O)c1	16µM*	1%	1%	-4%	-12%
O=C(N/N=C/c1ccc(N2CCOCC2)cc1)c1ccc(O)cc1	-34%	0%	6%	-15%	45µM*
COc1cc(/C=N/N=C(\N)c2nonc2N)cc(OC)c1O	-35%	-5%	-17%	5%	28µM*
COc1cc(/C=N/NC(=O)CC2(C)OCCO2)cc(Br)c1O	-15%	0%	-2%	-4%	-9%
SMILES	AmpC no deterg	AmpC inh detg	FBPA Giardia inh	RE007 growth inh	Sm TGR block
Cc1ccc(C)c(C(O)c2ncc(-c3ccc4ccccc4c3)[nH]2)c1 (stereo not given)	.	.	.	15%	.
CCOC(=O)c1ccc(-n2c(CCC(=O)O)ccc2-c2ccc(F)cc2)cc1	-20%	-10%	13%	.	22µM*
CCOc1ccc(CCNC(=O)CS(=O)Cc2nc(-c3ccccc3C)oc2C)cc1OCC (stereo not given)	177%	0%	.	12%	35µM*
CC(C)CNc1nc(N)c([N+](=O)[O-])c(N2CCCCCC2)n1	-23%	-1%	6%	3%	-1%
O=C(N/N=C/c1cccc(F)c1)c1c(O)c2c([nH]c1=O)CCCC2	-19%	-17%	8%	4%	-5%
O=[N+]([O-])c1ccc2c([N+](=O)[O-])ccc3c2c1CC3	.	.	.	-20%	.
Cc1sc2nc(CN3CCCCC3)nc(Cl)c2c1C	-4%	10%	-9%	-2%	50µM*
CC(=O)c1cn(CC(=O)NCc2ccco2)c2ccccc12	2%	-2%	.	-20%	1%
O=C(c1cnccn1)N1CCCC(N2CCN(c3cccc(Cl)c3)CC2)C1 (stereo not given)	24%	8%	.	-14%	89µM*
CCOc1cc(C2Nc3cccc4cccc(c34)N2)ccc1O	-57%	?	-29%	-7%	11µM*
Cc1ccc(NCc2cc3cc4c(cc3n(CC(=O)Nc3ccc(C)cc3)c2=O)OCCO4)cc1	.	10%	.	.	45µM*
CC(=O)c1ccc(NC(=O)CSc2ccc(-c3cccs3)nn2)cc1	.	14%	.	.	-1%
Cc1ccc(N2C(=O)C3C4C=CC(CNC(=S)Nc5ccc(F)cc5)(O4)C3C2=O)cc1 (stereo not given)	-36%	-6%	-10%	10µM*	3.2µM*
O=c1[nH]c2ccccc2n1C1CCN(C(CCc2ccccc2)c2nnnn2-c2ccc3c(c2)OCCO3)CC1 (stereo not given)	.	.	.	5%	.
CCC(=O)N(CCC(c1ccco1)c1ccccc1OC)Cc1cccs1 (stereo not given)	36%	-1%	-1%	6%[3.69 µM]	18µM*
CC(C)OC(=O)c1ccc(S(N)(=O)=O)o1	-11%	-15%	4%	10%	-9%
